Assay results taken from PubChem BioAssay AID588358 (NMMLSC, 2011).
The whole screen tested about 310,000 compounds, of which about 1,500 (0.48%) were called active.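 The calls were made as follows: active = binding more than 3 SD below its plate's average and above zero; inconclusive = below that plate limit but binding exactly zero; inactive = the rest.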 Shown is part of a subset that was picked to be rich in actives.

The molecules below were run against Desmoglein-3 (Homo sapiens) (UniProt P32926) (assay: blockers of anti-DSG3 scFv binding – biochemical, bead-based, flow cytometry, scFv-GFP, primary screen (AID 588358;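 also: hits lower antibody fragment binding to DSG3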)). Conditions: DSG3-coupled beads, at 10 µM, hits give low values.
Desmoglein-3 (Homo sapiens), sequence (P32926 whole entry, looked up, the tested form may be a part): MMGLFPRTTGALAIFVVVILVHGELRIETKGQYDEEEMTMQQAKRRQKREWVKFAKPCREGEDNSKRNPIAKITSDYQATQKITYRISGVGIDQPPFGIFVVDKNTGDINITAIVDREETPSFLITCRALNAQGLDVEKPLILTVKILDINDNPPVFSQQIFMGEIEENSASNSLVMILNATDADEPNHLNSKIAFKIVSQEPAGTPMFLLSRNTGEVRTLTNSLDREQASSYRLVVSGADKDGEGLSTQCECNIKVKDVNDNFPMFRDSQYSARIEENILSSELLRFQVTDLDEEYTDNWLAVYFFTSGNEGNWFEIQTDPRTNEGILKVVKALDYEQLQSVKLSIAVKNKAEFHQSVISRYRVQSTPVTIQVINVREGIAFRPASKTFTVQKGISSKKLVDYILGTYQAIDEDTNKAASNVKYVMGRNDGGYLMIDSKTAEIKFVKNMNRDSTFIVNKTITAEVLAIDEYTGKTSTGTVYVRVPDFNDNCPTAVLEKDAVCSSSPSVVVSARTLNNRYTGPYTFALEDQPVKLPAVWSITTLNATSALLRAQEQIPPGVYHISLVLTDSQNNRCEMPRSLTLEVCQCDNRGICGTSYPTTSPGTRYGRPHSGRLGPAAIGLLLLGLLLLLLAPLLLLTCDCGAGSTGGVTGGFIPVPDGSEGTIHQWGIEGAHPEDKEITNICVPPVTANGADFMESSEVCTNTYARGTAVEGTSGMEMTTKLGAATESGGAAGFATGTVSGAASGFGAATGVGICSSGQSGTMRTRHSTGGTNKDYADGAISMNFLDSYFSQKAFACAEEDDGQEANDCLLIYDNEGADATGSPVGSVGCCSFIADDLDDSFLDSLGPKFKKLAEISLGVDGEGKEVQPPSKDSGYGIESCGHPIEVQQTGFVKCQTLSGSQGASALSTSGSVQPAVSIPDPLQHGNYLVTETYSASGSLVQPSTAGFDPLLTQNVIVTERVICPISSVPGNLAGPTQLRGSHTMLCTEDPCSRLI

Binding (percent of control), inactive:
C[C@@H]1CN([C@@H](C)CO)C(=O)c2cc(Br)cnc2O[C@H]1CN(C)Cc1ccc(-c2ccccc2)cc1 101%
CCc1cccc(CC)c1NC(=S)NCc1ccc2[nH]c(C)cc2c1 78.1%
Cc1csc(SCC(=O)Nc2ccc(C)c(S(=O)(=O)N(C)C)c2)n1 100%
CCOc1ccc(NC(=O)NNC(=O)c2ccc(Cl)cc2Cl)cc1 103%
O=Nc1c(O)cc(O)c2ccccc12 104%
COc1ccc2c(c1)c1ncn(Cc3ccccn3)c(=O)c1n2C 112%
Cc1ccc(Cc2c(-c3ccc(C)cc3)nc3c4ccccc4ccn23)cc1 109%
Cc1ccc(NC(=O)CN(C)Cc2ccc(F)cc2)c([N+](=O)[O-])c1 93.5%
COc1ccc(/C=C2\SC(=S)N(CCCC(=O)NC3CCCC3)C2=O)cc1OC 109%
COC(=O)[C@H]1C[C@H](OC(=O)NCc2ccccc2)[C@@]2(O)CN(S(=O)(=O)c3ccc(C)cc3)CC2[C@H]1C(=O)OC (stereo partly specified) 110%
O=C(CCc1ccc(O)cc1)NN=Cc1cc(Br)ccc1O 106%
OCC1OC(n2cnc3c(N4CCCC4)ncnc32)C(O)C1O (stereo unspecified) 102%
Cc1ccc(OCCNC(=O)CCNS(=O)(=O)c2ccc(Br)cc2)cc1 107%
CCN(CC(=O)Nc1ccc(NC(C)=O)cc1)C(=O)C1CC(=O)N(c2ccc3c(c2)OCCO3)C1 (stereo unspecified) 102%
Cc1nn(CC(=O)Nc2ccc(F)cc2)c(=O)c2ccccc12 105%
COc1ccc(S(=O)(=O)N2CCC(C(=O)NCCC(=O)NCCc3cccc(F)c3)CC2)cc1 99%
CCOC(=O)c1cc2cc3ccccc3cc2oc1=O 105%
COc1ccc(S(=O)(=O)N2CCCC(C(=O)Nc3ccc(NC(=O)c4ccccn4)cc3)C2)cc1 (stereo unspecified) 101%
C[C@@H]1CN([C@@H](C)CO)C(=O)CCCn2nncc2CO[C@H]1CN(C)Cc1ccc(C(F)(F)F)cc1 103%
O=C(COc1ccc(S(=O)(=O)N2CCCC2)cc1[N+](=O)[O-])N1CCCCC1 92.6%
CC1CCCC(NC(=O)COC(=O)c2ccccc2C(=O)N(C)C2CCCCC2)C1C (stereo unspecified) 98.5%
COc1ccc(N(CC(=O)NCCSCc2cccc(Cl)c2)S(C)(=O)=O)cc1 104%

Binding (percent of control), active:
COc1cccc(NC(=O)CN(C)C(=O)c2cc(Cl)nc3ccccc23)c1 80.8%
CC(C)c1ccc(NC(=O)C2CCCN(S(=O)(=O)c3cccnc3)C2)cc1 (stereo unspecified) -3.9%
O=C(COc1ccc(Cl)cc1)N1CCN(S(=O)(=O)c2ccc(Cl)cc2)CC1 66.4%
CCN(CC)CCn1cnc2c1c(=O)[nH]c(=O)n2Cc1ccccc1 65.2%
